Lassa entry inh = inhibitors of Lassa virus binding or cell entry; Lassa virus pseudotype entry inhibition, cell reporter; Potency, µM (highest dose often 37.9 µM), for inactives: at the top dose activity change, negative = inhibition, usual class: inhibitors; 1.2% of 300,000 active; calls by dose curve; tested in HEK293 cells; note: nearly all actives have a fitted effect of over 50% in size
HCV inhibitor = inhibitors of hepatitis C virus infection; Potency, µM (titrated, usually from 41.8 µM), without a hit: at the highest dose activity change, negative = inhibition, actives largely listed as inhibitors; Huh7.5.1 HCVcc-Cre infection, luciferase reporter, 44 h; 3.4% of 340,000 active; AID 651820
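Whole-lifecycle infectious HCVcc-Cre system; cells 1,000/well, compound then virus (~0.5 moi) added 4 h after plating, 44 h culture. Luciferase read 15 sec following 15 min substrate incubation, room temp.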
FMDV inh = antivirals against foot and mouth disease virus. FMDV antiviral cell-based qHTS. Potency, µM (highest dose often 57.9 µM), without a hit: at the highest dose activity change, negative = inhibition, most hits filed as inhibitors. 1.2% of 410,000 active. AID 1159524; calls by dose curve; tested in HEK293T cells; note: read-out not given here; nearly all actives have a fitted effect of over 45% in size
RE007 growth inh = less growth of the S. pombe RE007 Vpr strain | S. pombe RE007 Vpr strain, BacTiter-Glo ATP luminescence, 24 h | Potency, µM (top dose mostly 92.2 µM), without a hit: at the top dose activity change, negative = less growth, hits mostly inhibitors | 0.21% of 360,000 active; active = well fitted falling curve with a large enough effect; inconclusive = small, poorly fitted or top-dose-only effect; inactive = no such curve, though single readings can be large or run the other way; note: nearly all actives have a fitted effect of over 50% in size
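Fission yeast strain RE007, carrying one chromosomally integrated HIV-1 vpr copy, was seeded at OD 0.01 in PMG+AL medium with 23 nL pinned compound. After 24 h at 30 °C and 99% humidity, viability was read by BacTiter-Glo luminescence.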
Marburg entry inh = blocks Marburg virus binding to or entry into cells. Marburg virus pseudotyped entry inhibition, cell reporter. Potency, µM (series often up to 37.8 µM), for inactives: at the top dose activity change, negative = inhibition, most hits filed as inhibitors. AID 540276. 1.8% of 300,000 active; calls by dose curve; tested in HEK293 cells
Sm TGR block = inhibitors of Schistosoma mansoni thioredoxin glutathione reductase. purified TGR, DTNB reduction, TNB absorbance 405 nm. 3% of 360,000 active. Potency, µM (top dose mostly 114 µM), without a hit: at the highest dose activity change, negative = inhibition, most hits filed as inhibitors. Q962Y6; note: nearly all actives have a fitted effect of over 60% in size
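TGR 20 nM + NADPH 100 uM (dispensed conc.), cpd preinc 15 min RT; start with NADPH (500 uM addition) then DTNB (15 mM addition). Kinetic TNB absorbance, 405 nm filter. Four-parameter Hill fit across titration.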
* = called active by the depositor; ? = inconclusive; / = no result given; [ ] = dose if it differs, or a comment. This is a sample that favours compounds with a hit; in the whole collection about 7.2% have one here. Unless noted, calls come from the whole dose curve; as a rule, active = well fitted curve in the direction sought with a large enough effect; inconclusive = small, poorly fitted or top-dose-only effect, or another doubt; inactive = no such curve, though single readings can be large; an effect the other way counts as inactive or inconclusive. % is set by controls: 0 for no effect and ±100 for the full control effect; potency is the fitted concentration of half-maximal effect.

SMILES	Lassa entry inh	HCV inhibitor	FMDV inh	RE007 growth inh	Marburg entry inh	Sm TGR block
CCc1noc(C)c1C(=O)Nc1ccc(Cl)c(S(=O)(=O)N2CCCCC2)c1	-17%	?	22µM*	-1%	?	1%
Cc1ncc2c(c1CNC(=O)c1ccsc1)CCN(C(=O)c1c(F)cccc1Cl)C2	/	/	-8%	/	/	/
CN(C)/C=N/C(=S)Nc1ccc(Cl)cc1Cl	?	14µM*	44%	-29%	-13%[46.1 µM]	/
CC(C)CCNc1nc(-c2ccco2)c2c(c1C#N)CCCC2	-14%	-4%	?	3%	-12%	40µM*
CCc1ccc2nc(N(CCN(CC)CC)C(=O)c3cccs3)sc2c1	12%[46.1 µM]	/	-13%	/	/	7%
COC(=O)C1CCN(Cc2ccc3c(c2)CN(C(=O)C2CCCN(c4ccccn4)C2)CCO3)CC1 (centres undefined)	/	/	-15%	/	/	/
COc1cc(/C=N/O)ccc1OCc1ccc(C(=O)O)cc1	?	27%	4.5µM*	-5%	0.1µM*	4%
O=C1N=C(N2CCOCC2)S/C1=C/c1ccc(-c2ccccc2Cl)o1	?	?	15%	-9%	?	-1%
CCOc1ccc(OCC)c(NC(=O)c2cc(S(=O)(=O)N3CCCC3)cn2C)c1	-18%[46.1 µM]	/	34%	/	/	-5%
C/C(=N\N=C\c1ccc(N(C)C)cc1)c1cccc([N+](=O)[O-])c1	2%	33%	13%	4%	?	1%
Oc1ccccc1-c1nc(NC2CCCC2)c2ccccc2n1	/	?	-29%	-2%	/	35%
COC(=O)CC1C(C)(C)C(O)C2CC3=C4C=C(OC)OC(c5ccoc5)[C@]4(C)CCC3[C@@]1(C)C2=O (some centres undefined)	/	/	-12%	/	/	/
O=C(c1ccccc1-n1cccn1)N1CCOc2ccc(CN3CCOCC3)cc2C1	/	/	-4%	/	/	/
Cc1c(C)[n+](=O)c2c(n1[O-])C(Br)CCC2Br (centres undefined)	7%	10%	6%	0%	11%[46.1 µM]	40µM*
CC(=O)N1CCN(c2nc3cc(C)ccc3cc2CN(C(=O)c2cccc3ccccc23)C2CC2)CC1	/	/	2%	/	/	/
CCCCN(CCCC)S(=O)(=O)c1ccc(NC(=O)c2cccs2)cc1	?	?	0%	5%	18µM*	-2%
FC(F)Oc1ccc(/C=N/n2c(Cc3ccc(Br)cc3)n[nH]c2=S)cc1	5µM*	-6%	-20%	-17%	-2%[46.1 µM]	-2%
Cc1ccc(Nc2nc(NCCO)c3ccccc3n2)cc1C	17%[46.1 µM]	13µM*	-18%	-20%	?	-9%
CC(C)(C)C1c2[nH]c3ccccc3c2CCN1CCCn1cccn1 (centres undefined)	-23%[46.1 µM]	4%	-12%	-6%	?	40µM*
O=C(O)c1ccccc1NS(=O)(=O)c1cccc2cccnc12	12%	16%	-12%	9%	0%	1%
O=C1CCCc2c1cc(C(=O)NC1CCSC1=O)c(=O)n2-c1ccccc1 (centres undefined)	5%	8%	34%	11%	12%	35µM*
Cn1c(SCc2cc(=O)c3cc(Cl)ccc3[nH]2)nnc1-c1ccccc1	9%[46.1 µM]	/	?	/	/	-3%
CCN(C(=O)C(=O)Nc1ccc2nc3n(c(=O)c2c1)CCCCC3)c1ccc(F)cc1	-10%[46.1 µM]	/	-8%	/	-26%[46.1 µM]	1%
COC(=O)c1c(-c2ccc(SC)cc2)sc2ccc(OC)cc12	/	45%[8.37 µM]	-20%	42%	/	/
COc1cc(CN2CCC3(CC2)CC3C(=O)Nc2ccc3sc(C)nc3c2)ccc1F (centres undefined)	/	/	-10%	/	/	/
SMILES	Lassa entry inh	HCV inhibitor	FMDV inh	RE007 growth inh	Marburg entry inh	Sm TGR block
CCOc1cccc(NC(=O)C2CC(=O)N(CC)C(=Nc3ccc(F)cc3)S2)c1 (centres undefined)	-21%[46.1 µM]	/	-29%	/	?	0%
O=C1CN(C(=O)N[C@@H](Cc2ccccc2)C(=O)N[C@H](Cc2ccccc2)C(=O)O)c2ccccc2N1	/	0.56µM*	-13%	12%	/	3%
C=Cc1ccc(Cn2c(=O)cc(C)c3c(C)nn(C)c32)cc1	?	/	?	/	/	7%
COc1ccc(OC)c(NC(=O)COC(=O)/C=C/c2c(C)nn(C3CCS(=O)(=O)C3)c2Cl)c1 (centres undefined)	-2%	-22%	0%	-7%	-6%	3%
O=C(Nc1ccccc1)Nc1ccc(Br)c(Cl)c1	-30%	13µM*	10%	0%	-34%	1%
CCCCn1c(O)c(C(C)=NCCN2CCOCC2)c(=O)[nH]c1=O	-5%	21%	-7%	-8%	-13%	-3%
COc1ccc(-n2c(=S)[nH]c3cc(C(=O)Nc4ccc(C)c(F)c4)ccc3c2=O)c(OC)c1	?	11µM*	-17%	-12%	?	12%
CC(C)c1ccc(NC(=O)C(Cc2ccccc2)NS(=O)(=O)c2ccc3c(c2)CCC(=O)N3)cc1 (centres undefined)	-12%[46.1 µM]	/	0%	/	-17%[46.1 µM]	7%
COCC1CCCN(Cc2ccc3c(c2)CN(C(=O)c2sc(C)nc2C)CCO3)C1 (centres undefined)	/	/	-2%	/	/	/
Cc1cc(C(C)(C)C)ccc1OCCOCCN1CCCC1	?	?	-12%	-18%	8.2µM*	7%
Cc1sc2nc(CN3CCCC3)nc(Cl)c2c1C	12%	?	-22%	0%	?	7.1µM*
O=C(Nc1ccc2c(c1)CCC2)c1ccc(F)cc1	?	?	-3%	22%	11µM*	-21%
CC(=NNC(=S)Nc1ccccc1)c1ccccn1	/	/	58%	?	/	/
Cc1ccn2c(C=O)c(-c3ccc(F)cc3)c(C=O)c2c1	/	11µM*	-5%	-3%	/	-28%
COc1ccc(CCNC(=O)c2noc(C(C)C)c2[N+](=O)[O-])cc1OC	10%	-23%	-4%	-6%	20%	35µM*
Cc1ccccc1OCC(=O)Nc1cc(S(=O)(=O)N2CCCCC2)ccc1N1CCN(C)CC1	?	11µM*	-23%	1%	?	0%
Cn1c(=O)c2c(n3ncnc13)NC(=O)CC2c1cccc(F)c1 (centres undefined)	13%[46.1 µM]	/	4%	/	-4%[46.1 µM]	-2%
COc1ccc2c(c1OC)C(=O)OC2Nc1nc(-c2ccc(-c3ccccc3)cc2)cs1 (centres undefined)	?	8.9µM*	?	?	-38%	-20%
CCn1c(Oc2ccc(F)cc2F)nc2c1c(=O)n(C)c(=O)n2C	19%[46.1 µM]	/	-28%	/	-2%[46.1 µM]	-8%
CC(=O)OCCNc1nc(-c2ccccc2)nc2ccccc12	5%	10µM*	-20%	-11%	-12%	/
C/C=C\C=C/C(=O)Nc1cccc(C2=NOC3(C2)C[C@H](C(N)=O)N(C(=O)c2ccc(OC)cc2)C3)c1 (some centres undefined)	/	-1%	8%	4%	/	1.8µM*
COc1ccc(NC(=O)CSC2=Nc3ccccc3C3=NC(CCC(=O)NCc4ccco4)C(=O)N23)cc1 (centres undefined)	22%[46.1 µM]	/	?	/	/	0%

Compound activity from PubChem BioAssay.
